Screening data as filed in PubChem BioAssay.
The list is not random: actives were taken first. Their share in the collection is about 4.1%.
NALP3 yeast inh: NALP3 inflammasome inhibitors in reconstituted yeast, primary screen, luminescence, uHTS; Yeast reconstituted NLRP3/ASC/caspase-1, beta-gal luminescence, 24 h; inhibition, % at 10 µM; 0.39% of 330,000 active; AID 2825, 2010;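 active = inhibition of 50% or more; inactive = inhibition below 50%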;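 also: plate controls were induced DMSO wells for no effect and uninduced yeast grown without galactose for full effect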
TIM10 inh: growth inhibitors of isogenic TIM10 control yeast, primary screen, counter-screen for tim10-1 yeast inhibitor project, luminescence, uHTS; AID 463195, 2010; 1.4% of 330,000 active; inhibition, % at 10 µM; S. cerevisiae TIM10 strain growth, BacTiter-Glo luminescence, 24 h;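 active = inhibition of 40% or more at the single tested concentration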;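 also: wild-type TIM10 isogenic control strain grown at permissive 25 °C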
NALP1 inh: NALP1 inflammasome inhibitors in reconstituted yeast, colorimetric, S. cerevisiae, triplicate retest. S. cerevisiae NALP1/ASC/caspase-1 growth, X-gal OD620, 72 h. inhibition, % at 10 µM. 0.61% of 280,000 active. AID 2071, 2009; in the data active = inhibition mostly above about 24%, no sharp cut-off; inactive = mostly below about 32%
tim10-1 inh: growth inhibitors of tim10-1 mutant yeast, primary screen, luminescence, uHTS; inhibition, % at 20 µM; S. cerevisiae tim10-1 ts strain growth, BacTiter-Glo, 24 h; 2.2% of 330,000 active;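 active = inhibition of at least 40%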;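 also: mutant grown at 25 °C; 0% = DMSO wells with yeast and 100% = wells holding no yeast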
tim23-1 inh: growth inhibitors of tim23-1 mutant yeast, primary screen, luminescence, uHTS | S. cerevisiae tim23-1 growth, BacTiter-Glo luminescence, 24 h | inhibition, % at 20 µM | 1.3% of 330,000 active;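 active = growth inhibition of the mutant yeast at or above 50%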;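 also: temperature-sensitive mutant grown at 25 °C; plate controls were DMSO-treated mutant yeast for no effect and medium wells lacking yeast for full effect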
PfHsp90 yeast 2: growth inhibition of PfHsp90-expressing yeast, primary screen, antimalarial PfHsp90 inhibitor project, S. cerevisiae, BacTiter-Glo luminescence, single point, set 2 | BacTiter-Glo ATP, 48 h; yeast lacking PDR1 and PDR3 efflux regulators | inhibition, % at 9.4 µM | 0.32% of 310,000 active;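 active = every replicate shows inhibition above about 80%, whatever the replicate mean, limit read from the data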;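 also: 0% = DMSO neutral controls and 100% = 20 µM radicicol positive controls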
tim10-1 confirm: growth inhibitors of tim10-1 mutant yeast, confirmation, single concentration, luminescence, S. cerevisiae; shares compounds with tim10-1 inh; S. cerevisiae tim10-1 ts strain growth, BacTiter-Glo, 24 h; inhibition, % at 20 µM; 56% of 7,400 active;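 active = inhibition of yeast growth at or above a set limit in either of two repeat tests at 20 µM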;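 also: tim10-1 mutant grown at permissive 25 °C to find synthetic lethal compounds; 0% = DMSO yeast wells and 100% = medium wells without yeast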
* hit, by the source's call; / = no result shown; ! = repeats disagree.

SMILES	NALP3 yeast inh	TIM10 inh	NALP1 inh	tim10-1 inh	tim23-1 inh	PfHsp90 yeast 2	tim10-1 confirm
CCN(CC)C(=O)N1CCc2ccccc2C1CN1C(=O)c2ccccc2C1=O (stereo not drawn)	1	28	/	48*	42	12	22
COc1ccc2nc(N/C(N)=N/C(=S)Nc3ccccc3)nc(C)c2c1	21	37	-3	50*	44	-51	19
CC1CCCCC1n1c(=S)[nH]c2ccccc2c1=O (stereo not drawn)	0	34	4	42*	38	/	3
Cc1cc2nc(Sc3c([N+](=O)[O-])nc(C)n3Cc3ccccc3)[nH]c2cc1C	19	25	14	43*	37	0	39*
N/C(=N\OC(=O)CCC1CCCC1)c1cccnc1	2	9	17	38	23	11	/
COc1ccc(C(O)P(=O)(OCCC(C)C)c2ccc(N(C)C)cc2)cc1OC (stereo not drawn)	4	12	1	11	20	5	/
COc1cc(C2C3=C(CC(C)(C)CC3=O)OC3=C2C(=O)CC(C)(C)C3)cc([N+](=O)[O-])c1O	-28	17	6	41*	33	-71	26
O=C(CN1CCN(S(=O)(=O)c2ccc(F)cc2)CC1)Nc1ccc(Cl)c(C(F)(F)F)c1	4	15	-3	44*	31	12	39*
COc1cc(OC)c2c3c(c(C4CCCCC4)nc2c1)CCC3	17	8	/	52*	20	-5	30*
CC(=O)Nc1nc2c(C)c(Cl)ccc2s1	7	-8	/	-5	3	-10	/
O=C(NC1CCCCC1)c1ccc([N+](=O)[O-])o1	5	14	21	51*	42	1	36*
COc1ccc2c(c1C)CCC(C)(C#N)C2=O (stereo not drawn)	/	/	/	/	/	-13	/
Cc1ccc(CNc2ncnc3c2cnn3-c2ccccc2)cc1	31	-19	26	6	-5	-25	/
COc1ccc(CC(C)NCC(O)c2ccc(O)c(NC=O)c2)cc1 (stereo not drawn)	/	/	/	/	/	10	/
COc1cc2cc(CCCO)oc(=O)c2cc1OC	25	-11	/	-20	0	-11	/
Cc1occc1C(=O)Nc1cnn(CCCC(=O)O)c1	6	0	4	5	14	-17	/
Cc1[nH]n(-c2ccccc2)c(=O)c1C(c1cccc([N+](=O)[O-])c1O)c1c(C)[nH]n(-c2ccccc2)c1=O	17	7	50	42*	33	4	23
CCOc1cccc2sc(N(CCN(C)C)C(=O)/C=C/c3cccs3)nc12	34	26	24	47*	35	3	32*
O=C1CC(N2CCN(c3cccc(C(F)(F)F)c3)CC2)C(=O)N1c1ccccc1 (stereo not drawn)	-12	3	3	41*	13	/	25
CC(C)(C)OC(=O)N1CCCC1C(=O)NCCc1ccccc1 (stereo not drawn)	-7	-6	0	-2	1	-37	/
Cc1cccc(C)c1NC(=O)CN(C)C(=O)[C@H](C)NC(=O)c1ccco1	18	1	/	-8	-7	-6	/
O=C(N/N=C/c1ccc([N+](=O)[O-])s1)c1cccc(Br)c1	26	30	9	52*	39	35	26
O=C(CSc1cccc2cccnc12)N1CCCC1	24	-3	16	42*	46	-25	34*
CCS(=O)(=O)c1ncc(Cl)c(C(=O)Nc2ccc(S(=O)(=O)N3CCC(C)CC3)cc2)n1	-1	-14	8	42*	40	-17	-34
O=C(O)/C=C/c1cccc(OCc2ccccc2)c1	18	9	1	4	12	-32	/
